Screening results: PubChem, Broad Institute
Only a sample is shown.
aSyn UTR act: Activators working through SNCA 5'UTR binding (MLPCN) | alpha-synuclein 5'UTR reporter, activators screen | AID 1814 | actives 7.1% (n = 300,000) | activity score, % (tested at 7.5 µM), hits read low; in the data active = activity score below about -60%
Starred values were filed as active, the others as inactive.

SMILES	aSyn UTR act
CN(C)c1ccc(/C=C2\SC(=O)N(CCc3nnc(N)s3)C2=O)cc1	80
COc1ccc(-c2oc3cc(OC)c(O)c(OC)c3c(=O)c2OC)cc1O	65
COc1ccc(C)cc1NC(=O)C1COc2ccccc2O1 (stereo not drawn)	-67*
COc1ccc(NC2=C(Cl)C(=O)N(CCc3ccccc3)C2=O)c(OC)c1	-177*
O=C(COc1ncnc2cc(Cl)ccc12)c1ccccc1	-62*
O=C(CCc1ccccc1)Nc1ccc2c(c1)OCO2	-123*
CCNC(=S)N/N=C/c1sc(N2CCCCC2)nc1-c1cccs1	-102*
COC(=O)Cn1c(SCc2ccccc2)nc2ccccc21	-166*
Cc1cc(C(=O)N/N=C/c2cc(Cl)cc([N+](=O)[O-])c2O)c2ccccc2n1	-63*
Cn1cccc1C(=O)OCC(=O)Nc1ccc2c(c1)CCC2	-138*
CC1=NC(=O)C(N=Nc2cccc(O)c2)N1c1ccccc1 (stereo not drawn)	-260*
COC(=O)c1ccccc1NC(=O)c1ccc(-c2ccccc2F)o1	-129*
COc1ccc(CNc2ccc(C)c(C)c2)cc1	-72*
Cc1cccc(Nc2nc(N)nc(CSC(=S)N3CCOCC3)n2)c1	-108*
CCCCCOc1ccc(/C=C/c2c([N+](=O)[O-])c(=O)n(C)c(=O)n2C)cc1	-175*
CCC(=O)NCCc1nc2cc(NC(=O)COc3ccccc3)ccc2n1C	-113*
O=C(c1cccs1)N1CCN(c2nc3c(F)cc(F)cc3s2)CC1	-78*
C=CCn1c(SCC(=O)Nc2ccc(-c3nc4ccc(C)cc4s3)cc2)nnc1-c1ccncc1	-99*
COc1ccccc1NC(=S)NNC(=O)c1ccc(O)cc1	-106*
O=C(CN1CCCCC1)Nc1nnc(-c2ccccc2)s1	-77*
O=C(/C=C/c1ccc(Br)cc1)NC(=O)c1ccccc1O	-162*
COc1ccc(C2CC(C)(c3ccc(OC)cc3)Nc3ccccc3N2)cc1 (stereo not drawn)	-192*
O=C(c1ccccc1Sc1c(Cl)cccc1[N+](=O)[O-])N1CCOCC1	-74*
CNS(=O)(=O)c1ccc(NC(=O)c2ccccn2)cc1	-73*
CCOn1c(=O)c(-c2cc3ccccc3o2)[n+]([O-])c2ccccc21	-117*
SMILES	aSyn UTR act
O=C(NC(C(=O)c1ccccc1)n1ccc(=O)[nH]c1=O)c1ccccc1 (stereo not drawn)	-208*
Oc1[nH]c2ccccc2c1N=Nc1nncc2ccccc12	-62*
CCCCCC(=O)N[C@@H](c1ccccc1)[C@@H](O)C(=O)O[C@H]1C[C@@]2(O)[C@@H](OC(=O)c3ccccc3)C3[C@](C)(C(=O)[C@H](OC(C)=O)C(=C1C)C2(C)C)[C@@H](O)C[C@H]1OC[C@@]31OC(C)=O (stereo partly drawn)	87
Fc1ccccc1/C=N/n1cc(-c2ccccc2)[nH]c1=S	-85*
O=C(Nc1ccc2nc(-c3ccco3)[nH]c2c1)c1ccco1	-118*
N#C/C(C(=O)c1ccccc1)=C1/CCCCCN1	-113*
COC(=O)c1sc(NC(=S)NC(=O)c2ccccc2C)nc1C	-93*
Cc1ccc(C(=O)NC(=S)NCC2CCCO2)cc1Br (stereo not drawn)	-155*
O=C(NC1=NCCS1)c1ccc(Cl)c(Cl)c1	-101*
CC(C)(C)n1ncc2c(=O)n(CC(=O)c3ccc(Cl)cc3)cnc21	-197*
O=C(COc1cc(Cl)ccc1Cl)Nc1ccc2c(c1)CCC2	-64*
Cn1/c(=N\NC(=O)c2ccccc2Cl)sc2ccccc21	-89*
COc1ccc(-c2nnc(N(C)C(=O)c3ccno3)s2)cc1	-138*
Cc1ccc2c(Cl)c(C(=O)N/N=C/c3cccn3C)sc2c1	-135*
COC(=O)Cc1ccc(NC(=O)c2cccs2)cc1	-159*
Cc1ccc2c(c1)[nH]c1c(=O)n(Cc3ccco3)cnc12	-118*
c1ccc(COc2ccc(OCCn3cncn3)cc2)cc1	-110*
O=C(/C=C/Nc1ccc(Oc2ccccc2)cc1)c1ccco1	-201*
Cc1c(C(=O)Nc2ccccn2)oc2ccccc12	-259*
CC(C)Sc1nnc(Nc2ccccc2)s1	-178*
COc1cccc(NC(=O)c2nn(C)cc2Br)c1	-105*
N/C(=N\OC(=O)c1cc(Cl)ccc1Cl)c1ccccn1	-122*
CCOC(=O)c1ccc(Nc2nc(N)c3cc(OC)c(OC)cc3n2)cc1	-104*
CCOC(=O)c1ccc(N/C=C/C(=O)C(C)(C)C)cc1	-137*
CN(C)CCCNc1cc(C(C)(C)C)nc2c(-c3ccc(Cl)cc3)cnn12	108
SMILES	aSyn UTR act
CN(C)c1ccc(C(=O)OCC(=O)N2CCCCCC2)cc1	-65*
Cc1ccccc1CSc1ccc(-c2ccc3c(c2)OCO3)nn1	-83*
CCc1ccc(OCCCCCn2ccnc2)cc1	-66*
COc1cc(NC(=O)c2cccs2)cc(OC)c1	-90*
Cc1ccc(NC(=O)N2CCc3ccccc3C2)cc1C	-152*
CCOCCn1c(COc2ccc(C)cc2)nc2ccccc21	-118*
COc1cccc(C(=O)Nc2ccc(F)cc2F)c1	-114*
O=C(Nc1cccnc1Cl)c1noc2c1CCc1ccccc1-2	-124*
c1csc(-c2cnc3ccccc3n2)c1	-108*
COc1ccc(Nc2nc(N)nc(CSc3nccn3C)n2)cc1	-87*
Cc1ccc(C)c(NC(=S)Nc2ncccc2C)c1	-136*
CCCOC1CCCN(C(=O)CCc2nnc(Cc3cccc(C)c3)o2)C1 (stereo not drawn)	-164*
COc1ccc(-c2ccc(-c3nnc(-c4ccncc4)o3)cc2)cc1	-115*
CN(C)c1ccc(NC(=O)C2C3C=CC(C3)C2C(=O)O)cc1 (stereo not drawn)	-73*
CCOc1ccc(-c2cn3ccccc3n2)cc1[N+](=O)[O-]	-160*
Fc1ccc(-c2nnc(NC3=NCCCCC3)o2)cc1	98
O=C(NC1=NCCS1)C12CC3CC(C1)CC(C(=O)NC1=NCCS1)(C3)C2	-71*
C[n+]1c2n(c3ccccc31)N=C(c1cc(C(C)(C)C)c(O)c(C(C)(C)C)c1)CS2	68
Cc1ccc(NC(=S)N/C(=N/S(=O)(=O)c2ccccc2)c2ccccc2)cc1	-205*
CCc1ccc(NC(=O)c2ccc3ncsc3c2)cc1	-155*
Cc1ccc2nc3ccc(N4CCCC4)nn3c(=O)c2c1	-163*
O=C(NCC1CC1)c1ccc2c3n(nc2c1)-c1ccc(Cl)cc1CO3	-166*
O=C(Nc1ccc(N2CCOCC2)c(Cl)c1)c1ccc(Br)o1	-253*
COCCC1CCCCN1C(=O)c1ccc2nc(Cc3ccccc3F)oc2c1 (stereo not drawn)	-131*
COc1ccc(/C=N/Nc2nc3ccccc3[nH]2)cc1OC	-228*
SMILES	aSyn UTR act
S=C(c1ccc(-c2cccc(Cl)c2)o1)N1CCCCC1	-111*
CC1=C/C(=C(/c2cc(C)c(O)c(Br)c2)c2ccccc2S(=O)(=O)O)C=C(Br)C1=O	61
CC1CCC/C(=C\Nc2ccc(O)cc2)C1=O (stereo not drawn)	-116*
CC(=O)Nc1cc(-c2ccc(Cl)cc2)[nH]n1	-141*
CCCCc1ccc(-c2nc(-c3ccncc3)no2)cc1	91
COC(=O)c1ccc(NC(=O)Nc2ccccc2C)cc1	-107*
O=C(Nc1ccc(F)cc1)c1ccc2nc[nH]c2c1	-82*
c1ccc(CN2CCC(Nc3nc(-c4cccs4)nc4ccccc34)CC2)cc1	62
Cc1nn(-c2ccc(Cl)c(Cl)c2)c(=O)c2ccccc12	-64*
COC(=O)c1ccc(NC(=O)c2cccc(C)c2)cc1	-65*
